{
  "source": "PubChem BioAssay (NCATS)",
  "key": {"[1]": {"biological_target": "Luciferin 4-monooxygenase (Photinus pyralis) (UniProt P08659)", "sequence (P08659 whole entry, looked up)": "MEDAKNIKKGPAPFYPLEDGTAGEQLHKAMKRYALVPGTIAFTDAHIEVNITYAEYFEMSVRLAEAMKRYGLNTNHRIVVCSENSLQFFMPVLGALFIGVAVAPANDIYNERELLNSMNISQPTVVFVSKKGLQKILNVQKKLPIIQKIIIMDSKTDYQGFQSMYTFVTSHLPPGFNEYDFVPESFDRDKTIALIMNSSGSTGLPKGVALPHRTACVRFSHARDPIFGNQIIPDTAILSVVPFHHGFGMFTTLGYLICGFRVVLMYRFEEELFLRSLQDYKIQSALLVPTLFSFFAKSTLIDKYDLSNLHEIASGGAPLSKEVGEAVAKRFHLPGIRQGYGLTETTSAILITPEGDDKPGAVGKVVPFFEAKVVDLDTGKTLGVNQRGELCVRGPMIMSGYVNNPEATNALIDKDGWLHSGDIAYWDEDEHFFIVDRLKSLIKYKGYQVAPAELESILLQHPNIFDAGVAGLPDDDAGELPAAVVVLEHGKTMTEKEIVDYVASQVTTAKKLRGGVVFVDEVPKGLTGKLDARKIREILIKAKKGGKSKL", "assay": "Biochemical firefly luciferase enzyme assay for NPC (AID 624030);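 further: purified P. pyralis luciferase at 10 nM with luciferin and ATP substrate; series mostly up to about 59 µM; nearly all actives have a fitted effect of over 70% in size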", "summary_of_the_method": "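Purified P. pyralis luciferase at 10 nM in 50 mM Tris Acetate (final), luminescence read within 5 minutes of enzyme addition to compounds. Activity normalised to PTC124 versus DMSO; concentration-response curves classed by r2, magnitude and activity.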"}, "[2]": {"assay": "S16 Schwann cell viability assay (CellTiter-Glo assay) (AID 624031);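 further: native untransfected S16 rat Schwann cells; cellular ATP luminescence as a viability measure; series mostly up to about 58 µM; nearly all actives have a fitted effect of over 70% in size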", "summary_of_the_method": "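Cells were seeded at 500-750 per well in phenol red-free DMEM with 10% FBS and left overnight. Compounds or DMSO were pinned in, incubation ran 24 h at 37 °C/5% CO2, then CellTiter-Glo reagent was added and luminescence measured.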"}, "[3]": {"assay": "S16 Schwann cell PMP22 intronic element firefly luciferase assay (AID 624032); further: nearly all actives have a fitted effect of over 30% in size; further: potency means the concentration at half of the fitted maximal effect", "summary_of_the_method": "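Rat S16 Schwann cells stably carrying firefly luciferase driven by a PMP22 intronic element, in 10% FBS, treated 24 h at 37 C. ONE-Glo luminescence normalized to PTC124 control and DMSO (0%); curves classed by r2, magnitude and activity.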"}, "[4]": {"assay": "S16 Schwann cell PMP22 intronic element beta-lactamase assay (AID 624044; calls by dose curve; further: nearly all actives have a fitted effect of over 15% in size)", "summary_of_the_method": "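Beta-lactamase reporter under a PMP22 intronic regulatory element in stable S16 rat Schwann cells; 24 h compound exposure. 460 nm blue signal normalized between DMSO (0%) and potassium clavulanate, with 535 nm FRET tracking viability; curves classed by r2 and response.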"}, "[5]": {"biological_target": "Glutaminase kidney isoform, mitochondrial (Homo sapiens) (UniProt O94925)", "sequence (O94925 whole entry, looked up, canonical isoform)": "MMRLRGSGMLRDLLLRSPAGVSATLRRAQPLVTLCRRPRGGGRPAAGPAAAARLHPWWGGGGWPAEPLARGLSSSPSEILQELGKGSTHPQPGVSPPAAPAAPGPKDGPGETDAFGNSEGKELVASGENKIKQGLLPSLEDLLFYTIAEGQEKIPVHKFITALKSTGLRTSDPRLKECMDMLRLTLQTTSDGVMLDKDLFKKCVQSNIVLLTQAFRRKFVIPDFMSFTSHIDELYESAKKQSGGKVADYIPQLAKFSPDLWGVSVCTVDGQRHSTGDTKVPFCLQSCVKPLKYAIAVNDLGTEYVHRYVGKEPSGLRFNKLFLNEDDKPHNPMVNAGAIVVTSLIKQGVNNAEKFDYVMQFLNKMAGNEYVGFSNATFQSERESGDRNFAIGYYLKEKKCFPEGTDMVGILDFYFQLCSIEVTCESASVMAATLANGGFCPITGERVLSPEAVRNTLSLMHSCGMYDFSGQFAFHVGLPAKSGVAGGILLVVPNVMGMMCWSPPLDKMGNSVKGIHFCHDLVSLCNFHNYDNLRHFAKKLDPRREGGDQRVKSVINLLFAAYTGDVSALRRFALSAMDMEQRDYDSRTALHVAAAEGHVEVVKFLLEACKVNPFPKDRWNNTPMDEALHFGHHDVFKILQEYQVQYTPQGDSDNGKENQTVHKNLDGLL", "assay": "qHTS for Inhibitors of Glutaminase (GLS): LOPAC Validation (AID 624146); further: series mostly up to about 46 µM; nearly all actives have a fitted effect of over 60% in size", "summary_of_the_method": "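Assay buffer: 45 mM KH2PO4 pH 8.2, 0.02% Tween-20. hKGA acts on L-glutamine (1 mM solution added); product glutamate is reported by an oxidase/peroxidase Amplex Red coupling, with fluorescence taken at baseline and 30 min.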"}, "[6]": {"assay": "qHTS of Trypanosoma Brucei Inhibitors: LOPAC Validation (AID 624147)", "summary_of_the_method": "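Quantitative HTS: titrated library compounds versus trypanosomal pyruvate kinase in TEA buffer (pH 7.2) containing KCl, MgCl2, BSA and Tween-20. Reactions were initiated with ADP, 130 uM final. Kinase-Glo Plus luminescence was read after 45 min at RT.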"}, "[7]": {"biological_target": "Glucagon-like peptide 1 receptor (Homo sapiens) (UniProt P43220)", "sequence (P43220 whole entry, looked up)": "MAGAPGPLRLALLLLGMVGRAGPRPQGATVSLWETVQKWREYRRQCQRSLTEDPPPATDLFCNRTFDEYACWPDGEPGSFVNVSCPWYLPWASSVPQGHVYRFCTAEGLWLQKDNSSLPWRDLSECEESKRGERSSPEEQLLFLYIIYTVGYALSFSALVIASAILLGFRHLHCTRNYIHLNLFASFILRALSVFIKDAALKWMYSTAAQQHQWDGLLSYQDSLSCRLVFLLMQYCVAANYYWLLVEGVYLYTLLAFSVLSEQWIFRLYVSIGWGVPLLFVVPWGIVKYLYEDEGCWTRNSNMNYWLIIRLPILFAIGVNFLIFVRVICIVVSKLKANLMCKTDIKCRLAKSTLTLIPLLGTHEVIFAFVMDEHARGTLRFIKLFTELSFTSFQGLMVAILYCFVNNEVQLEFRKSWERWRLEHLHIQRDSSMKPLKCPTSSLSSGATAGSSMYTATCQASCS", "assay": "qHTS of GLP-1 Receptor Agonists: LOPAC Validation (AID 624148);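 further: higher luminescence signal means agonism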", "summary_of_the_method": "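HEK293 cells stably co-expressing GLP-1R and a cAMP-responsive luciferase reporter, plated 12 hours before compound, then incubated 4-6 hr at 37 deg C. Luminescence read 12 min after detection reagent.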"}, "[8]": {"assay": "qHTS of Nrf2 Activators: LOPAC Validation (AID 624149)", "summary_of_the_method": "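Following overnight seeding in 5% FBS OPTI-MEM, AREc32_Fluc cells receive compounds for a 24 hr incubation at 37 deg C with 5% CO2. Steady-Glo is added, and after 30 min at RT luminescence is recorded.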"}, "[9]": {"assay": "HTS Assay for Allosteric Antagonists of the Human D2 Dopamine Receptor: Hit Validation in HTRF (AID 624455)", "summary_of_the_method": "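Validation of hits used D1 receptor stably expressed in cells with HTRF detection of response inhibition; origin screen measured calcium flux following EC80 dopamine in a force-coupled, inducible Hek293 Trex D2 cell line.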"}},
  "note": "Inconclusive results are not listed. Entries that show only a call come without a potency. Activity calls are given as the source filed them. Unless noted, the call rests on the fitted dose curve; in most records, active means well fitted curve in the direction sought with a large enough effect; inconclusive means small, poorly fitted or top-dose-only effect, or another doubt; inactive means no such curve, though single readings can be large; an effect the other way counts as inactive or inconclusive.",
  "data": [
    {"smiles": "O=C1CN(/N=C/c2ccc(-c3ccc([N+](=O)[O-])cc3)o2)C(=O)N1", "values": [
      {"measurement": "Potency", "setting": "[1]", "result": "inactive"},
      {"measurement": "Potency", "setting": "[2]", "result": "inactive"},
      {"measurement": "Potency", "setting": "[3]", "result": "inactive"},
      {"measurement": "Potency", "setting": "[4]", "result": "inactive"}
    ]},
    {"smiles": "NC(=O)C(c1ccccc1)(c1ccccc1)[C@@H]1CCN(CCc2ccc3c(c2)CCO3)C1", "values": [
      {"measurement": "Potency", "setting": "[1]", "result": "inactive"},
      {"measurement": "Potency", "setting": "[2]", "result": "inactive"}
    ]},
    {"smiles": "O=P(O)(O)C(Cl)(Cl)P(=O)(O)O", "values": [
      {"measurement": "Potency", "setting": "[5]", "result": "inactive"},
      {"measurement": "Potency", "setting": "[6]", "result": "inactive"},
      {"measurement": "outcome", "setting": "[7]", "result": "inactive"},
      {"measurement": "outcome", "setting": "[8]", "result": "inactive"},
      {"measurement": "Potency", "setting": "[9]", "result": "inactive"}
    ]},
    {"smiles": "COc1cc(/C=C/C(=O)CC(=O)/C=C/c2ccc(O)c(OC)c2)ccc1O", "values": [
      {"measurement": "Potency", "setting": "[2]", "result": "inactive"},
      {"measurement": "Potency", "setting": "[3]", "result": "20.3 µM (active)"},
      {"measurement": "Potency", "setting": "[4]", "result": "inactive"}
    ]},
    {"smiles": "Cc1[nH]cnc1CN1CCc2c(c3ccccc3n2C)C1=O", "values": [
      {"measurement": "Potency", "setting": "[1]", "result": "inactive"},
      {"measurement": "Potency", "setting": "[2]", "result": "inactive"},
      {"measurement": "Potency", "setting": "[3]", "result": "inactive"}
    ]},
    {"smiles": "CC1OC1P(=O)(O)O", "note": "(stereo not drawn)", "values": [
      {"measurement": "Potency", "setting": "[1]", "result": "inactive"},
      {"measurement": "Potency", "setting": "[2]", "result": "inactive"},
      {"measurement": "Potency", "setting": "[3]", "result": "inactive"},
      {"measurement": "Potency", "setting": "[6]", "result": "inactive"},
      {"measurement": "outcome", "setting": "[7]", "result": "inactive"},
      {"measurement": "Potency", "setting": "[9]", "result": "inactive"}
    ]},
    {"smiles": "CC1(C)[C@@H](O)CC[C@]2(C)[C@H]3C(=O)C=C4[C@@H]5C[C@@](C)(C(=O)O)CC[C@]5(C)CC[C@@]4(C)[C@]3(C)CC[C@@H]12", "values": [
      {"measurement": "Potency", "setting": "[1]", "result": "inactive"},
      {"measurement": "Potency", "setting": "[2]", "result": "inactive"},
      {"measurement": "Potency", "setting": "[3]", "result": "8.09 µM (active)"},
      {"measurement": "Potency", "setting": "[4]", "result": "inactive"}
    ]},
    {"smiles": "Cc1cc(NC2CCCCC2)nc(-n2nc(C)cc2C)n1", "values": [
      {"measurement": "Potency", "setting": "[5]", "result": "inactive"},
      {"measurement": "Potency", "setting": "[6]", "result": "inactive"},
      {"measurement": "outcome", "setting": "[7]", "result": "inactive"},
      {"measurement": "outcome", "setting": "[8]", "result": "inactive"},
      {"measurement": "Potency", "setting": "[9]", "result": "inactive"}
    ]},
    {"smiles": "Nc1ncnc2c1ncn2[C@@H]1O[C@H](COP(=O)(O)OP(=O)(O)OP(=O)(O)OP(=O)(O)OC[C@@H]2O[C@H](n3cnc4c(N)ncnc43)[C@@H](O)[C@H]2O)[C@@H](O)[C@H]1O", "values": [
      {"measurement": "Potency", "setting": "[5]", "result": "inactive"},
      {"measurement": "Potency", "setting": "[6]", "result": "inactive"}
    ]},
    {"smiles": "Cc1cc2c(cc1Cl)N(C(=O)Nc1ccc(Oc3cccnc3C)nc1)CC2", "values": [
      {"measurement": "Potency", "setting": "[5]", "result": "inactive"},
      {"measurement": "Potency", "setting": "[6]", "result": "inactive"},
      {"measurement": "outcome", "setting": "[7]", "result": "inactive"},
      {"measurement": "outcome", "setting": "[8]", "result": "inactive"},
      {"measurement": "Potency", "setting": "[9]", "result": "inactive"}
    ]},
    {"smiles": "C#C[C@]1(O)CC[C@H]2[C@@H]3CCC4=Cc5oncc5CC4(C)[C@H]3CCC21C", "note": "(stereo partly drawn)", "values": [
      {"measurement": "Potency", "setting": "[5]", "result": "inactive"},
      {"measurement": "Potency", "setting": "[6]", "result": "inactive"},
      {"measurement": "outcome", "setting": "[7]", "result": "inactive"},
      {"measurement": "outcome", "setting": "[8]", "result": "inactive"}
    ]}
  ]
}
